High-throughput results as filed in PubChem.
Compounds with a hit are over-represented: about 11% of the library has one in this group of screens.
Pf growth 48h: Primary qHTS for delayed death inhibitors of the malarial parasite plastid, 48 hour incubation | AID 504832, 2011 | P. falciparum luciferase growth in erythrocytes, 48 h | actives 5.9% (n = 310,000) | Potency, µM (highest dose often 28.7 µM), inactives show at the top dose activity change, negative = inhibition, actives largely listed as inhibitors; also: % is scaled to controls: 0 for no effect and ±100 for the full control effect
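Luciferase-expressing P. falciparum in infected erythrocytes (2% hematocrit, 0.1% parasitemia final) in RPMI 1640/0.5% Albumax were exposed to compound for 48 hours at 37 C, 5% CO2; growth read as luminescence.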
VACV Venus inh: qHTS for Stage-Specific Inhibitors of Vaccinia Orthopoxvirus: Venus Reporter Primary qHTS; Potency, µM (series often up to 36.5 µM), for the others: at the highest dose activity change, negative = inhibition, actives largely listed as inhibitors; Vaccinia virus Venus reporter expression, fluorescence; actives 0.46% (n = 330,000); calls by dose curve; tested in A549 cells; also: % is scaled to controls: 0 for no effect and ±100 for the full control effect; nearly all actives have a fitted effect of over 30% in size
Vaccinia mCherry: qHTS for Stage-Specific Inhibitors of Vaccinia Orthopoxvirus: mCherry Reporter Primary qHTS | Potency, µM (top dose mostly 36.5 µM), without a hit: at the top dose activity change, negative = inhibition, actives largely listed as inhibitors | AID 720579, 2013 | actives 0.63% (n = 310,000) | Vaccinia virus mCherry reporter infection, fluorescence; calls by dose curve; tested in A549 cells; also: % is scaled to controls: 0 for no effect and ±100 for the full control effect; nearly all actives have a fitted effect of over 35% in size
Pf growth 96h: Primary qHTS for delayed death inhibitors of the malarial parasite plastid, 96 hour incubation; AID 504834, 2011; Potency, µM (series often up to 28.7 µM), for inactives: at the top dose activity change, negative = inhibition, hits mostly inhibitors; actives 6.9% (n = 320,000); P. falciparum luciferase reporter growth, 96 h; also: % is scaled to controls: 0 for no effect and ±100 for the full control effect
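Luminescence readout: decreased luciferase signal marks inhibited growth of reporter-expressing P. falciparum in infected red cells (2% hematocrit, 0.05% parasitemia final), exposed to compound two generations (96 h, 37 C, 5% CO2).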
HCV inh: qHTS Assay for Inhibitors of Hepatitis C Virus (HCV); Huh7.5.1 HCVcc-Cre infection, luciferase reporter, 44 h; Potency, µM (top dose mostly 41.8 µM), for inactives: at the top dose activity change, negative = inhibition, usual class: inhibitors; actives 3.4% (n = 340,000); AID 651820, 2012; also: % is scaled to controls: 0 for no effect and ±100 for the full control effect
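Luciferase read-out (15 sec integration) after a 15 min room-temperature substrate step quantifies HCVcc-Cre infection. Cells, 1,000 per well, had compound added 4 h post-plating, then virus at ~0.5 moi, and were cultured 44 h.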
NS1 function inh: qHTS Assay for Inhibitors of Influenza NS1 Protein Function | actives 0.4% (n = 270,000) | Potency, µM (doses to about 46.1 µM), for inactives: at the top dose activity, positive = more growth; calls by dose curve; also: actives are rising curves; nearly all actives have a fitted effect of over 50% in size
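In this qHTS, NS1 from influenza A is expressed in budding yeast, where it slows growth. Cells are switched from glucose to 2% galactose medium (pH 6.0, -URA), treated with compound, and growth recovery is read at OD600.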
Active calls of the source: *; i = inactive; u = inconclusive; x = no result shown; [ ] = dose if it differs, or a comment. Unless noted, calls follow the shape of the dose curve; as a rule, active = well fitted inhibition curve with a large enough effect; inconclusive = small, poorly fitted or top-dose-only effect, or another doubt; inactive = no such curve, though single readings can be large or run the other way. Potency is read from the fitted curve at half-maximal effect.

SMILES | Pf growth 48h | VACV Venus inh | Vaccinia mCherry | Pf growth 96h | HCV inh | NS1 function inh
O=S(=O)(c1ccc(N2CCCCCC2)nc1)N1CCCC1 | -3% | -1% | i | 10% | 0% | x
CC(=O)c1cccc(NC(=O)c2cc3c(s2)-c2c(C)cccc2OC3)c1 | x | 20µM* | 11µM* | x | x | x
NCC(c1ccccc1Cl)c1c[nH]c2ccccc12 (stereo not given) | 9.3µM* | -3% | u | u | -25% | 24%
Cc1ccccc1-c1nc(CN(Cc2c(C)nn(C)c2C)C2CC2)c(C)o1 | 12µM* | -19% | -15% | 37% | u | -2%
NC(=S)N/N=C/c1ccccc1 | 8% | u | 5.6µM* | u | 2% | 3%
CCOc1ccc(N(CC(=O)NC2CCCCC2)C(=O)CCC(=O)Nc2nccs2)cc1 | 7.4µM* | 1% | 7% | -16% | -2% | 5%
CC(C)OC(=O)/C(=C/c1ccc(Br)cc1)NC(=O)c1ccco1 | 10% | -18% | -3% | 13µM* | 14% | -7%
O=C(/C=C/c1ccco1)N(Cc1ccc(Cl)cc1)C1CCS(=O)(=O)C1 (stereo not given) | -1% | -9% | -17% | u | 1.1µM* | -3%
Fc1cccc(-c2cc3nc4c(c(N5CCOCC5)n3n2)CCCC4)c1 | 8.3µM* | -6% | i | u | 3.5µM* | -75%
COc1ccc(C2CC(c3cccs3)=NN2C(=O)c2ccc(Br)o2)cc1 (stereo not given) | 1.7µM* | -23% | u | u | 10µM* | 9%
O=C(N=C1SCC(=O)N1c1ccccc1)c1ccco1 | x | 21% | x | 73% | 16% | 9%
COc1ccc(C(C)=O)cc1Cn1c(C)c(C(=O)NCc2cccc(Cl)c2)sc1=O | x | -4% | 9% | x | x | x
OCCC1CN(Cc2cc3c(cc2Cl)OCO3)CCN1C1CCCC1 (stereo not given) | 29% | x | x | u | 6% | 7%
CCc1cc(=O)oc2cc(C)cc(OCC(=O)NCc3ccccn3)c12 | -28% | x | x | u | -18% | -1%
CCN1C(=O)[C@@H]2[C@H](C1=O)[C@@H]1C(=O)Nc3ccccc3C(=O)N1[C@@H]2c1cccc(OC)c1 | -7% | 1% | i | 23% | -2% | x
Cc1cccc(NS(=O)(=O)c2ccc(C(=O)NCC3(N4CCCCC4)CCCCC3)cc2)c1C | 2.6µM* | -28% | -9% | 0% | u | x
COCc1cc(=O)[nH]c(SCCS(=O)(=O)c2ccc(C)cc2)n1 | 2.3µM* | u | u | -2% | 12% | 4%
COc1cc2c(cc1OC)C(c1cc(Br)ccc1F)N(C(=O)CCl)CC2 (stereo not given) | 8.3µM* | u | u | u | u | -10%
COc1ccc2c(c1)C=C([C@@H]1C[C@H]3CN(c4ccccc4)C(=O)[C@]34CCCN14)CO2 | 1.5µM* | -16% | -24% | u | -6% | -1%
Cc1ccc(C(=O)OCC(=O)NCCC2=CCCCC2)s1 | 21% | x | x | -1% | -26% | -3%
Cc1ccc(CSc2nc3ccc(NC(=O)COc4ccc(F)cc4)cc3s2)cc1 | x | 3% | -8% | x | x | x
